This passage reports growth results from PubChem BioAssay (NCI).

The panel holds about 83,000 compounds, 20% with a hit somewhere; the sample as a whole holds those more often.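 For each line, cells grew in 96-well plates with the test compound present at a single concentration for 48 hours.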 Values without a mark were called inactive. Active and inactive are the calls of the source. The calls were made as follows: active = growth percent below 10; inactive = the rest.

Holding throughout (assay): NCI-60 one-dose screen, 48 h (100 = growth as untreated, 0 = no growth, -100 = all killed)
Common to all, as to conditions: 10 µM unless noted

In assay [1] the test system is RPMI-8226 leukemia.
Assay [2] deals with OVCAR-8 ovarian.
Assay [3] has as its system OVCAR-5 ovarian.
Assay [4] deals with OVCAR-4 ovarian.
The subject of assay [5] is SK-OV-3 ovarian.
The subject of assay [6] is IGROV1 ovarian.
Assay [7] relates to OVCAR-3 ovarian.
Assay [8] concerns HS 578T breast.
The subject of assay [9] is NCI/ADR-RES ovarian.
For assay [10], the system named is T-47D breast.
Assay [11] deals with BT-549 breast.
The test system of assay [12] is MDA-MB-435 melanoma.
Assay [13] concerns SW-620 colon.
For assay [14], the system named is MCF7 breast.
In assay [15] the test system is HCT-116 colon.
The test system of assay [16] is HCC-2998 colon.
In assay [17] the test system is KM12 colon.

Turning to `Cc1cc(NC(=O)Nc2cc(Cl)ccc2C)no1`, the growth in assay [1] was 88.8%; in assay [2], 110%; in assay [3], 104%; in assay [4], 99.6%; in [5] it was 99.7%; in [6], 68.5%. In addition, the growth in [7] is 117%; in assay [8] it was 125%; in assay [9] it was 101%; in assay [10] it was 89.4%; in assay [11], 147%; in [12] it was 110%. The growth in [13] was 110%; in assay [14] it was 84.4%; in [15], 104%; in assay [16], 99.3%; in assay [17], 107%.
Turning to `COc1ccc(C2CC(c3cccc(Nc4ccnc5cc(Cl)ccc45)c3)=NN2C=O)cc1` (stereo not drawn), the growth in assay [1] was 21.5%; in assay [2], 35.1%; in assay [3], 45.3%; in [4] it was 61.7%; in assay [5], 19%; in [6], 32.7%. Also, the growth is -22.7% (active) in assay [7]; -3.1% (active) in assay [8]; 8.68% (active) in assay [9]; 43.5% in [10]; 30.9% in assay [11]; -36% (active) in assay [12]. For the same molecule, the growth in assay [13] was 18.7%; in assay [14], 22.4%; in assay [15], 7.09% (active); in assay [16], 35.4%; in [17], 23.1%.
As for `Nc1ccc2c(c1)/C(=N/O)c1cc([N+](=O)[O-])ccc1-2`, the growth in assay [1] was 58.9%; in [2] it was 87%; in assay [3], 102%; in assay [4], 84%; in assay [5], 81.6%; in [6] it was 57%. In addition, the growth was 63.8% in assay [7]; 77.2% in assay [8]; 109% in [9]; 93% in assay [10]; 50.8% in assay [11]; 50.9% in assay [12]. For the same molecule, the growth in assay [13] is 13.1%; in assay [14] it was 81.8%; in assay [15], 47.3%; in [16], 103%; in assay [17] it was 64.8%.
For `N#CCCCCCn1c2ccccc2c2c3c(c4c5ccccc5[nH]c4c21)C(=O)N(O)C3=O`, the growth is -18.3% (active) in assay [1]; 7.06% (active) in assay [2]; -18.3% (active) in [3]; 19.5% in assay [4]; 41.3% in assay [5]; -1.36% (active) in assay [6]. Besides, the growth was -13.4% (active) in assay [7]; 19.8% in [8]; 67.9% in [9]; 14.2% in [10]; 16.1% in assay [11]; 14.3% in [12]. Besides, the growth is 12.5% in assay [13]; 6.24% (active) in assay [14]; -33.3% (active) in [15]; 1.36% (active) in assay [16]; 4.16% (active) in [17].
In the case of `COc1cc2c(cc1OC)C1CCN3C(=O)CCC3N1CC2` (stereo not drawn), the growth was 102% in assay [1]; 113% in assay [2]; 109% in assay [3]; 116% in assay [4]; 112% in assay [5]; 125% in assay [6]. For the same molecule, the growth in assay [7] is 113%; in [8] it was 97.9%; in assay [9] it was 99.6%; in [10] it was 105%; in [11], 107%; in assay [12] it was 113%. The growth in assay [13] was 106%; in assay [14], 103%; in [15] it was 109%; in [16], 101%; in assay [17] it was 109%.
Consider `O=C1NCN(CCO)CN1`, for which the growth in [1] was 85.6%; in assay [2] it was 99.9%; in assay [3], 101%; in [4] it was 98.5%; in assay [5], 95.4%; in [6] it was 115%. The growth was 107% in assay [7]; 96.7% in assay [8]; 102% in assay [9]; 89.9% in [10]; 75.9% in assay [11]; 97.1% in assay [12]. Moreover, the growth in assay [13] is 102%; in assay [14] it was 94.1%; in [15], 106%; in [16], 100%; in assay [17], 108%.
Turning to `O=C1c2ccccc2-c2c1nc1ccccc1[n+]2[O-]`, the growth in assay [1] is 106%; in assay [2] it was 108%; in [3], 94.9%; in assay [4] it was 115%; in assay [5] it was 102%; in assay [6] it was 99.9%. The growth was 107% in assay [7]; 106% in assay [8]; 105% in assay [9]; 107% in assay [10]; 98.2% in assay [11]; 110% in assay [12]. Further, the growth in assay [13] is 97.5%; in assay [14] it was 95.8%; in assay [15], 98.5%; in assay [16] it was 104%; in assay [17], 101%.
Turning to `CCN1C[C@@H](C)n2c(c(O)c3c(=O)n(Cc4ccc(F)c(Cl)c4)nc(C(=O)NC)c32)C1=O`, the growth in [1] was 19.4%; in assay [2], 22%; in assay [3] it was 88.6%; in assay [4] it was 80.2%; in assay [5], 43.5%; in [6] it was 28.7%. In addition, the growth was 38.1% in assay [7]; 16.7% in assay [8]; 15.3% in assay [9]; 27% in [10]; 9.6% (active) in [11]; 27.4% in assay [12]. The growth in assay [13] was 21.1%; in assay [14] it was 53.6%; in [15] it was 16.3%; in assay [16], 14.7%; in [17], 21%.
Turning to `CC[N+](CC)(CCOCCOCC[N+](CC)(CC)Cc1ccc([N+](=O)[O-])cc1)Cc1ccc([N+](=O)[O-])cc1`, the growth in [1] was 96.6%; in [2] it was 103%; in assay [3], 98.8%; in assay [4] it was 106%; in [5], 112%; in assay [6], 125%. The growth was 116% in assay [7]; 133% in [8]; 98.9% in [9]; 95.3% in [10]; 107% in assay [11]; 104% in [12]. Besides, the growth was 101% in assay [13]; 104% in assay [14]; 97.8% in [15]; 98.1% in assay [16]; 101% in assay [17].
